The text below walks through data of PubChem BioAssay (Tox21).

A number with no mark means an inactive call. Results filed as inconclusive are left out. Active and inactive are the calls of the source. Unless noted, calls follow the shape of the dose curve; as a rule, active = well fitted curve in the direction sought with a large enough effect in the repeat runs; inconclusive = weak or mixed curves; inactive = no such curve, though single readings can be large; an effect the other way counts as inactive or inconclusive.

The target in assay [1] is Progesterone receptor (Homo sapiens) (UniProt P06401). Kind of assay: qHTS assay to identify small molecule antagonists of the progesterone receptor (PR) signaling pathway (AID 1346795; active = well fitted inhibition curve with a large enough effect in the signal ratio in the repeat runs, not every such curve was filed as active; the % refers to the signal ratio; also: potency is read from the fitted curve at half-maximal effect). Put shortly: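 Stimulus R5020 at 1 nM final; cells HEK293T PR-UAS-bla; medium with 2% charcoal-stripped FBS; compound exposure 16 hr at 37C, 5% CO2; detection by FRET beta-lactamase substrate, 2 hr, room temperature.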
Chain of Progesterone receptor (Homo sapiens) (P06401 whole entry, looked up): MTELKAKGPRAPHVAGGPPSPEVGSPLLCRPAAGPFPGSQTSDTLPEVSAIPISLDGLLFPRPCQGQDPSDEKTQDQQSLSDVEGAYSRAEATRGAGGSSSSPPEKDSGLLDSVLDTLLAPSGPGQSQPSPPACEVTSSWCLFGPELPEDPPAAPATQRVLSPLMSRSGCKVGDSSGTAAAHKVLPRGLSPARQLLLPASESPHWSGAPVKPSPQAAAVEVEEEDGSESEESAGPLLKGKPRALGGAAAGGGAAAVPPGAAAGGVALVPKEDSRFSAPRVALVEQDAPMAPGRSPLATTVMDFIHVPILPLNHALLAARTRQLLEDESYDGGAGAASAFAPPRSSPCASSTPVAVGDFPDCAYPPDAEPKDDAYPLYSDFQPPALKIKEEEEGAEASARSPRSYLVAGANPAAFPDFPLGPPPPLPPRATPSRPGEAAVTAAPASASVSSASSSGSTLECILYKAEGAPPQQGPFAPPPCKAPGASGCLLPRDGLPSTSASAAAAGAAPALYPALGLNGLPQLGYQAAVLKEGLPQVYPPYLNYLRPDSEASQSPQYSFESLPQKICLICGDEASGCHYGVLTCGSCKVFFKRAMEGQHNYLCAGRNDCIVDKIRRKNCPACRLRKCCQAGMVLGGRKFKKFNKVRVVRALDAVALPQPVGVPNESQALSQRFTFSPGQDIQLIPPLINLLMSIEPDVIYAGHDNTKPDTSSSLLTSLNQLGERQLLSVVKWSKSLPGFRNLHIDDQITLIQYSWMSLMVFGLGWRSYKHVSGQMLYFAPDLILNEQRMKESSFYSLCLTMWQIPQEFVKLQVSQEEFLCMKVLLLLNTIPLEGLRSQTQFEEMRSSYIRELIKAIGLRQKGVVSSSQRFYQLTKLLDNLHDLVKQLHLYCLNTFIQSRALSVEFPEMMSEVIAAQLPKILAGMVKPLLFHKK
(Quantitative high-throughput screening tests each substance at several concentrations.)

Assay [2] is described as follows: qHTS assay to identify small molecule antagonists of the TGF-beta/Smad signaling pathway - cell viability counter screen (AID 1346824). Also: % is scaled to controls: 0 for no effect and ±100 for the full control effect; nearly all actives have a fitted effect of over 50% in size. Put shortly:
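SBE-bla HEK 293T cells were plated overnight at 37 C, then given compounds in DMSO plus TGF-beta1 (added as 0.25 ng/mL solution) for 5 hr. After the bla read, CellTiter-Glo was added to the same wells and luminescence read after 30 min at room temperature.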

The target in assay [3] is Thyrotropin-releasing hormone receptor (Homo sapiens) (UniProt P34981). The assay can be described thus: qHTS assay to identify small molecule antagonists of the thyrotropin-releasing hormone receptor (TRHR) signaling pathway (AID 1346877; active = well fitted inhibition curve with a large enough effect in the repeat runs, not every such curve was filed as active; also: series mostly up to about 51 µM; % is scaled to controls: 0 for no effect and ±100 for the full control effect). Put shortly:
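Calcium signal in dye-loaded TRHR/HEK293 cells; compounds added 5 min before TRH (1 nM final); fluorescence monitored 3 min at 1 s steps.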

The target is the same in assay [4]. The assay can be described thus: qHTS assay to identify small molecule agonists of the thyrotropin-releasing hormone receptor (TRHR) signaling pathway (AID 1346891; calls by dose curve; also: series mostly up to about 58 µM; % is scaled to controls: 0 for no effect and ±100 for the full control effect). In a few lines:
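Readout was intracellular calcium fluorescence in TRHR-Hek293 cells. Cells were incubated 18 h, dye-loaded 2 h at 37 °C, and treated with compound in agonist mode.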

Assay [5] in a line: Human pregnane X receptor (PXR) small molecule agonists, qHTS cell viability counter screen (AID 1346977). Also: nearly all actives have a fitted effect of over 50% in size. Also: potency is read from the fitted curve at half-maximal effect. Put shortly: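 In each well, the PXR reporter HepG2 line was checked for viability: CellTiter-Fluor reagent added 23hr post-dosing, fluorescence read after 1hr incubation at 37C.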
A short description of assay [6]: Caspase-3/7 induction in HepG2 cells by small molecules, qHTS assay (AID 1346978). Also: nearly all actives have a fitted effect of over 15% in size. Also: potency is read from the fitted curve at half-maximal effect. Put shortly:
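Wild-type HepG2 cells (2,000/well) were settled 5 h at 37 C, 5% CO2, then exposed to compounds in DMSO for 17 h. Caspase-3/7 activity was read by luminescence 30 min after adding Caspase-Glo 3/7 reagent at room temperature.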

Assay [7] is described as follows: Caspase-3/7 induction in CHO-K1 cells by small molecules, qHTS cell viability counter screen (AID 1346979). Also: potency is read from the fitted curve at half-maximal effect; nearly all actives have a fitted effect of over 35% in size. In a few lines: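 Following a 5hr settling period, CHO-K1 cells at 1,500 per well received DMSO-dissolved compounds. Cell viability was quantified 16hr later by CellTiter-Fluor fluorescence, measured after 1hr with reagent at 37C.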
Assay [8] is described as follows: Caspase-3/7 induction in CHO-K1 cells by small molecules, qHTS assay (AID 1346980). Also: nearly all actives have a fitted effect of over 15% in size. Also: potency is read from the fitted curve at half-maximal effect. In a few lines: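 Wild-type cells were seeded at 1,500 per well and settled 5 hr at 37 C, 5% CO2, then exposed to DMSO-dissolved compounds for 17 hr. Caspase-Glo 3/7 reagent was added, and luminescence was read after 30min at room temperature.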
The nature of assay [9]: Caspase-3/7 induction in HepG2 cells by small molecules, qHTS cell viability counter screen (AID 1346981). Also: potency is read from the fitted curve at half-maximal effect; nearly all actives have a fitted effect of over 30% in size. In a few lines: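 After a 5-hr attachment period at 37 C and 5% CO2, wild-type HepG2 cells received compounds in DMSO. Sixteen hours later CellTiter-Fluor was dispensed and the fluorescent signal quantified after a further hour.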
Assay [10] is described as follows: qHTS assay to identify small molecule agonists of the TGF-beta/Smad signaling pathway - cell viability counter screen (AID 1346829). Also: top concentration of the series differs between compounds; % is scaled to controls: 0 for no effect and ±100 for the full control effect; nearly all actives have a fitted effect of over 45% in size. Put shortly: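 Same-well cytotoxicity: CellTiter-Glo added after the 2 hr room-temperature beta-lactamase substrate step, luminescence measured 30 min later; cells had 5 hr of compound at 37 C.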
Assay [11] is described as follows: qHTS assay to identify small molecule agonists of the TGF-beta/Smad signaling pathway (AID 1346859; active = well fitted activation curve with a large enough effect in the signal ratio in the repeat runs, not every such curve was filed as active; the % refers to the signal ratio; also: series mostly up to about 77 µM; % is scaled to controls: 0 for no effect and ±100 for the full control effect). In a few lines:
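Screening used HEK 293T SBE-bla cells at 4,000/well. Test agents: 5 hr, 37 C. Detection: FRET substrate, 2 hr RT, then excitation 405 nm with emissions at 460 and 530 nm.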

In assay [12] the target is Nuclear receptor subfamily 1 group I member 2 (Homo sapiens) (UniProt O75469). Kind of assay: Human pregnane X receptor (PXR) small molecule agonists, qHTS assay (AID 1346982). Also: nearly all actives have a fitted effect of over 35% in size. Also: potency is read from the fitted curve at half-maximal effect. As to activation: % is scaled to controls: 0 for no effect and ±100 for the full control effect. Put shortly:
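Tox21 qHTS; PXR-Luc HepG2; compounds pinned from DMSO; 24 hr, 37 C; ONE-Glo luciferase detection, 30 min room temperature.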

Assay [13] deals with Nuclear receptor subfamily 1 group I member 2 (Rattus norvegicus) (UniProt Q9R1A7). Kind of assay: Rat pregnane X receptor (rPXR) activation by small molecules, qHTS assay (AID 1346983). Also: nearly all actives have a fitted effect of over 20% in size. Also: potency is read from the fitted curve at half-maximal effect. The conditions noted are these: rPXR luciferase reporter cells, One-Glo luminescence, 24 h; max activation: active compounds read high. In a few lines:
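Cell-based rPXR luciferase reporter assay, 2,000 cells per well, rested 5hr at 37 C before compound addition in DMSO, then 24 hr at 37 C. One-Glo reagent was added and luminescence read after 30 min at room temperature.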

The target of assay [14] is Nuclear receptor subfamily 1 group I member 2 (Homo sapiens) (UniProt O75469). The assay can be described thus: CYP3A4 induction through human pregnane X receptor (PXR) by small molecules, qHTS assay (AID 1346984). Also: nearly all actives have a fitted effect of over 40% in size. Also: potency is read from the fitted curve at half-maximal effect. Put shortly: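 Cells (DPX-2; HepG2 with PXR element plus CYP3A4-promoter luciferase) settled 5hr, then were treated 24hr at 37C. A 3hr, 3uM-final Luciferin-IPA step preceded luminescence measurement with One-Glo.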
Chain of Nuclear receptor subfamily 1 group I member 2 (Homo sapiens) (O75469 whole entry, looked up): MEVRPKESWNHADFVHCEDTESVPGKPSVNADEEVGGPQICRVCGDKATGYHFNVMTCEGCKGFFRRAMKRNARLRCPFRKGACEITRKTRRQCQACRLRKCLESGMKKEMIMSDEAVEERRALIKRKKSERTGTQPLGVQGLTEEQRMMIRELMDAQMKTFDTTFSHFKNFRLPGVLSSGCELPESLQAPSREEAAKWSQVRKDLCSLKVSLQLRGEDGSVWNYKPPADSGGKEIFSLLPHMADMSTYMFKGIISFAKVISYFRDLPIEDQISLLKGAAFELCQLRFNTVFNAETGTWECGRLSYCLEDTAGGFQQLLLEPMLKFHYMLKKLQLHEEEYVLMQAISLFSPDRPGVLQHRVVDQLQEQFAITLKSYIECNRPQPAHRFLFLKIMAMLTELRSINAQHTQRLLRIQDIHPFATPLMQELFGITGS

Assay [15] concerns the target Cytochrome P450 2D6 (Homo sapiens) (UniProt P10635). The assay can be described thus: Cytochrome P450 Family 2 Subfamily D Member 6 (CYP2D6) small molecule antagonists: luciferase reporter qHTS assay (AID 1671196). Also: nearly all actives have a fitted effect of over 50% in size. Also: potency is read from the fitted curve at half-maximal effect. Put shortly:
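Room-temperature luminescent CYP2D6 activity assay: compound preincubated 10 min with enzyme–substrate mix, NADPH-initiated reaction 1 h, detection reagent 20 min before reading.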

Assay [16] has as its target Cytochrome P450 2C19 (Homo sapiens) (UniProt P33261). Kind of assay: Cytochrome P450 Family 2 Subfamily C Member 19 (CYP2C19) small molecule antagonists: luciferase reporter qHTS assay (AID 1671197). Also: nearly all actives have a fitted effect of over 65% in size. Also: potency is read from the fitted curve at half-maximal effect. Put shortly: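 Quantitative high-throughput screen of the Tox21 library using CYP2C19 with proluciferin substrate. Reaction: NADPH regeneration, 37C, 1 h, after 10 min compound preincubation at room temperature. Readout: luminescence.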

The nature of assay [17]: qHTS assay to identify small molecule agonists of the progesterone receptor (PR) signaling pathway - cell viability counter screen (AID 1346799; calls by dose curve; also: nearly all actives have a fitted effect of over 45% in size; also: potency is read from the fitted curve at half-maximal effect). In a few lines: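 Multiplexed viability read: CellTiter-Glo luminescence, 30 min RT, following LiveBLAzer FRET measurement on PR-UAS-bla HEK293T cells exposed to compounds 16 hr.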
Assay [18] in a line: qHTS assay to identify small molecule antagonists of the progesterone receptor (PR) signaling pathway - cell viability counter screen (AID 1346798). Also: potency is read from the fitted curve at half-maximal effect; nearly all actives have a fitted effect of over 50% in size. In a few lines:
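In the same plates used for the beta-lactamase readout, cell viability of compound- and R5020-treated PR-UAS-bla HEK293T cells (16 hr, 37C) was assessed by CellTiter-Glo luminescence.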

Assay [19] has as its target Nuclear receptor subfamily 1 group I member 2 (Homo sapiens) (UniProt O75469). The assay can be described thus: Human pregnane X receptor (PXR) activation by small molecules, qHTS assay (AID 1346985). Also: % is scaled to controls: 0 for no effect and ±100 for the full control effect; nearly all actives have a fitted effect of over 40% in size. Put shortly: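 DPX-2 cells (HepG2 co-transfected with a PXR response element and a CYP3A4-promoter luciferase construct) were seeded at 2,000 per well, rested 5 hr at 37C, then exposed to DMSO-dissolved compounds for 24 hr. Activation was read as luciferase luminescence.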

Chain of Cytochrome P450 2D6 (Homo sapiens) (P10635 whole entry, looked up): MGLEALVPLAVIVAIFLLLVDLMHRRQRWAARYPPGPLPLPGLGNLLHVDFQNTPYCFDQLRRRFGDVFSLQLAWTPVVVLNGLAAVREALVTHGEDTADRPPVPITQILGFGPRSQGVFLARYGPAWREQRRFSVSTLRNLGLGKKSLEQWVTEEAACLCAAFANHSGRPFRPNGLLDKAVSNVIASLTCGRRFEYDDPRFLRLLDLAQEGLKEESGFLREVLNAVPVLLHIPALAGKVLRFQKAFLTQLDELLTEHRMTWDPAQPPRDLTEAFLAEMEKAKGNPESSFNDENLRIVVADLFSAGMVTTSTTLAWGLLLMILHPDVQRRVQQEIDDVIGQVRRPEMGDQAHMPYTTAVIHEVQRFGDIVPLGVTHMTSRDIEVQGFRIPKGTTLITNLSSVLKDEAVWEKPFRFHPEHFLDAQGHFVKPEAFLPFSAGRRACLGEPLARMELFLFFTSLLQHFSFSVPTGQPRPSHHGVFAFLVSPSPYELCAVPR
Chain of Cytochrome P450 2C19 (Homo sapiens) (P33261 whole entry, looked up): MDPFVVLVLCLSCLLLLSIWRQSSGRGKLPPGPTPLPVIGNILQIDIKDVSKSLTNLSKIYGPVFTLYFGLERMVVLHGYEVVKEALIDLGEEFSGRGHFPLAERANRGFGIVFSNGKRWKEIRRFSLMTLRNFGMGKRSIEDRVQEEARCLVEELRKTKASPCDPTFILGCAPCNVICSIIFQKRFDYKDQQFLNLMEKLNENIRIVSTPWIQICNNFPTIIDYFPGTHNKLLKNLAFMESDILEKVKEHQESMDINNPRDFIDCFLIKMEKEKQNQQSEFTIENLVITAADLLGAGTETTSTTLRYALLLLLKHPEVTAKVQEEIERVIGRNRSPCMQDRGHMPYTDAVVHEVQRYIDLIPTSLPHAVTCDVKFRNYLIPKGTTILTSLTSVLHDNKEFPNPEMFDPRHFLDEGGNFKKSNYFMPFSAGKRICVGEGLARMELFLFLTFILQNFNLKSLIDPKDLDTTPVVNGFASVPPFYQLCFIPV
Chain of Thyrotropin-releasing hormone receptor (Homo sapiens) (P34981 whole entry, looked up): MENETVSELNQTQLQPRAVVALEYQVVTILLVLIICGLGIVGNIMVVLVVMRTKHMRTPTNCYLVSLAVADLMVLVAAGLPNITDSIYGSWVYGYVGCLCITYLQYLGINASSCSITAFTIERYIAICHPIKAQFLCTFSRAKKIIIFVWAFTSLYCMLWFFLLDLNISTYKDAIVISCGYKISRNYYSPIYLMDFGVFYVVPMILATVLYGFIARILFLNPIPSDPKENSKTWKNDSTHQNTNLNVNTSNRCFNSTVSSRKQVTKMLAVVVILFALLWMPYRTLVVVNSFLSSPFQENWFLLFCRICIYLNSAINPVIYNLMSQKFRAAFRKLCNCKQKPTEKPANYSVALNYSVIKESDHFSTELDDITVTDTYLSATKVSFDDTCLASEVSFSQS
Chain of Nuclear receptor subfamily 1 group I member 2 (Rattus norvegicus) (Q9R1A7 whole entry, looked up): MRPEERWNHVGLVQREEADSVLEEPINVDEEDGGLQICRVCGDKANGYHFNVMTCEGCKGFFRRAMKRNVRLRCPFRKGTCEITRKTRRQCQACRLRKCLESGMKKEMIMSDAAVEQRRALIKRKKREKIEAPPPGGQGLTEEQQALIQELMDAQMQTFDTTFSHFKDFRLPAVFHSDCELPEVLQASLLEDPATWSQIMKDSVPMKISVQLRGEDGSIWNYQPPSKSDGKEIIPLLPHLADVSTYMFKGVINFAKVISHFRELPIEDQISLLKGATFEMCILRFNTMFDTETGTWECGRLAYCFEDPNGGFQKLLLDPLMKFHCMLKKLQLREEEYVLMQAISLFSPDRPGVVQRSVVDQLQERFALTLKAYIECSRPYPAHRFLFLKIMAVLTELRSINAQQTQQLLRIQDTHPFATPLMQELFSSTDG

In the case of `O=C1c2c(O)ccc(O)c2C(=O)c2c(NCCNCCO)ccc(NCCNCCO)c21`, the Potency was 3.35 µM (active) in assay [1]; 4.22 µM (active) in assay [5]; 4.22 µM (active) in assay [6]; 10.6 µM (active) in assay [7]; 11.9 µM (active) in assay [9]. For the same molecule, the Potency entry in assay [2], in [3], in assay [4] and in assay [8] was “inactive” each time.

Turning to `COc1cc(C=C2CCC/C(=C\c3ccc(O)c(OC)c3)C2=O)ccc1O`, the Potency was 6.68 µM (active) in assay [1]; 29.8 µM (active) in [5]; 29.8 µM (active) in assay [7]; 29.8 µM (active) in assay [9]; 24.5 µM (active) in assay [16]. Also, the Potency result in [2], in [10], in assay [11], in [3], in assay [4] and in [8] was “inactive” each time. Besides, the Potency result in assay [12], in assay [14] and in [15] was “inactive” in each case. In addition, the max activation in assay [13] was -7.88%.

`CN1CCN(C2Cc3ccccc3Sc3ccc(Cl)cc32)CC1` (stereo not given): the Potency is 26.6 µM (active) in assay [1]; 29.8 µM (active) in [17]; 26.6 µM (active) in assay [5]; 31.6 µM (active) in assay [14]; 0.347 µM (active) in assay [15]; 11 µM (active) in assay [16]. Further, the Potency result in assay [10], in [11], in [3], in assay [4], in assay [8] and in [12] was “inactive” throughout.

With `O[C@@H](c1cc(C(F)(F)F)nc2c(C(F)(F)F)cccc12)[C@H]1CCCCN1`, the Potency in [1] was 23.7 µM (active); in assay [18] it was 26.6 µM (active); in assay [17] it was 26.6 µM (active); in assay [5] it was 26.6 µM (active); in assay [6], 26.6 µM (active); in assay [7], 26.6 µM (active). Moreover, the Potency result in assay [10], in assay [11], in assay [3], in [12] and in [19] was “inactive” throughout. Besides, the max activation in assay [13] is -16.9%.

Regarding `C=CC(=O)OCCOCC(CC)(COCCOC(=O)C=C)COCCOC(=O)C=C`, the Potency was 28.4 µM (active) in assay [1]; 63.7 µM (active) in assay [17]; 63.7 µM (active) in [5]; 8.02 µM (active) in [7]; 63.7 µM (active) in assay [9]; 28.4 µM (active) in assay [12]. For the same molecule, in assay [16], the Potency was 23.4 µM (active). Moreover, the Potency entry in assay [10], in assay [11] and in [6] was “inactive” throughout.

Regarding `O=C1NCN(c2ccccc2)C12CCN(CCCC(c1ccc(F)cc1)c1ccc(F)cc1)CC2`, the Potency was 26.6 µM (active) in assay [1], 29.8 µM (active) in assay [5], 33.5 µM (active) in assay [7] and 26.6 µM (active) in assay [9]. For the same molecule, the Potency entry in assay [17], in assay [3], in [4] and in [12] was “inactive” throughout.

Consider `COC(=O)C1=C(C)NC(C)=C(C(=O)OCCCN2CCC(c3ccccc3)(c3ccccc3)CC2)C1c1cccc([N+](=O)[O-])c1` (stereo not given), for which the Potency was 18.8 µM (active) in assay [1]; 13.3 µM (active) in assay [17]; 26.6 µM (active) in assay [5]; 26.6 µM (active) in assay [7]; 29.8 µM (active) in [9]; 5.01 µM (active) in [13]. The Potency entry in [2], in assay [11] and in assay [4] was “inactive” each time.

Turning to `CC(C)(C)c1cc(/C=C2\SC(=N)NC2=O)cc(C(C)(C)C)c1O`, the Potency is 61.1 µM (active) in [1]; 48.6 µM (active) in assay [5]; 54.5 µM (active) in [7]; 30.6 µM (active) in [12]; 39.9 µM (active) in [15]; 20 µM (active) in assay [16]. Further, the Potency result in assay [2], in assay [10], in assay [11], in assay [3], in assay [4] and in assay [6] was “inactive” in each case. In addition, the Potency entry in assay [8] was “inactive”.

Turning to `O=C(Oc1ccccc1)c1cccc(C(=O)Oc2ccccc2)c1`, the Potency in assay [1] is 25.7 µM (active); in assay [18] it was 64.4 µM (active); in [7], 51.2 µM (active); in assay [12] it was 0.456 µM (active); in assay [15], 28.9 µM (active); in [16] it was 2.98 µM (active). The Potency result in assay [10], in assay [3], in [4], in assay [5], in assay [6] and in assay [8] was “inactive” in each case.

`Oc1c(Br)cc(Br)c2cccnc12`: the Potency was 2.66 µM (active) in assay [1], 23.7 µM (active) in assay [7], 29.8 µM (active) in [12] and 1 µM (active) in [14]. In addition, the Potency entry in assay [17], in assay [2], in assay [10], in assay [11], in assay [6] and in assay [8] was “inactive” in each case. In addition, in assay [16], the Potency entry is “inactive”. The max activation in assay [13] was -2.52%.

For `C/C=C/C(=O)Oc1c(CCCCCC(C)C)cc([N+](=O)[O-])cc1[N+](=O)[O-]`, the Potency was 19.3 µM (active) in [1]; 15.4 µM (active) in assay [5]; 15.4 µM (active) in assay [7]; 48.6 µM (active) in assay [8]; 27.3 µM (active) in assay [9]; 21.7 µM (active) in assay [12]. Moreover, the Potency in [16] was 35.6 µM (active). The Potency result in assay [15] was “inactive”.
